Among all 39,000 compounds or so, about 3,300 (8.5%) were called active. This excerpt belongs to a sample that is enriched for actives.
These compounds were tested on HepG2 (assay: cytotoxicity call (relative viability < 0.9)). Details: 10 µM.

Compound | cytotoxicity call
C[C@H](CO)N1C[C@H](C)[C@@H](CN(C)Cc2ccc(Cl)c(Cl)c2)Oc2c(NC(=O)CCCCCC(=O)Nc3ccccc3N)cccc2C1=O | inactive
COc1cccc(-c2cnc3c(c2)C(=O)N([C@H](C)CO)C[C@H](C)[C@H](CN(C)S(=O)(=O)c2cccc(OC)c2)O3)c1 | inactive
C[C@@H]1CN([C@@H](C)CO)C(=O)c2cc(NC(=O)Nc3ccc(C(F)(F)F)cc3)ccc2O[C@@H](C)CCCCO[C@@H]1CN(C)Cc1ccccc1 | active
C[C@@H]1[C@@H]([Si](C)(C)F)[C@H](CCO)O[C@@]12C(=O)N(Cc1cccc(N3C(=O)c4cccc5cccc3c45)c1)c1ccccc12 | inactive
CC(=O)NCCCC[C@@H]1NC(=O)[C@@H]2C[C@H](C(=O)NCCCCCCN(C)C)[C@H](c3ccc(O)cc3)N2C1=O | inactive
O=C(CS(=O)(=O)c1cccc2nsnc12)N1CC(=O)N(CCc2ccccc2)C(=O)C1 | inactive
C[C@H](CO)N1C[C@H](C)[C@H](CN(C)C(=O)Nc2ccc(C(F)(F)F)cc2)OCCCC[C@H](C)Oc2ccc(NC(=O)Nc3ccc4c(c3)OCO4)cc2C1=O | inactive
CN1Cc2c(Cl)cc(Cl)cc2[C@H](c2cccc(S(=O)(=O)NCCOCCOCCNC(=O)NCCCCNC(=O)NCCOCCOCCNS(=O)(=O)c3cccc([C@@H]4CN(C)Cc5c(Cl)cc(Cl)cc54)c3)c2)C1 | inactive
C[C@@H]1CN([C@@H](C)CO)C(=O)c2cc(NC(=O)Nc3ccc4c(c3)OCO4)ccc2O[C@@H]1CN(C)Cc1ccc(Oc2ccccc2)cc1 | active
C[C@@H]1CN([C@H](C)CO)C(=O)c2cc(NS(=O)(=O)c3ccc(Cl)cc3)ccc2O[C@@H](C)CCCCO[C@H]1CN(C)S(=O)(=O)c1ccc(Cl)cc1 | inactive
CC(C)CC#Cc1ccc2c(c1)O[C@@H](CN(C)C(=O)Cc1ccncc1)[C@@H](C)CN([C@@H](C)CO)S2(=O)=O | inactive
COc1ccc(S(=O)(=O)Nc2ccc3c(c2)C(=O)N([C@H](C)CO)C[C@@H](C)[C@@H](CN(C)CC2CCCCC2)OCCCC[C@H](C)O3)cc1 | inactive
O=C(C[C@@H]1CC[C@H](NC(=O)Cc2ccccn2)[C@@H](CO)O1)NCCCN1CCOCC1 | inactive
C=CC(C1=CC(=O)C(OC)=CC1=O)c1ccc(OC)cc1 (centres undefined) | active
COc1ccc(CN(C)C[C@H]2OCCCC[C@@H](C)Oc3ccc(NC(=O)NC4CCCCC4)cc3C(=O)N([C@@H](C)CO)C[C@@H]2C)cc1 | inactive
C[C@@H]1CN([C@@H](C)CO)C(=O)c2cc(NC(=O)Cc3ccccc3)ccc2O[C@@H](C)CCCCO[C@@H]1CN(C)CC1CCCCC1 | inactive
O=C(CN1CCOCC1)N[C@H]1CC[C@@H](CCNC(=O)C2CCC2)O[C@@H]1CO | inactive
C[C@H]1CN([C@@H](C)CO)C(=O)Cc2cc(NC(=O)Cc3ccccc3)ccc2O[C@H]1CN(C)Cc1ccc(-c2ccccc2)cc1 | active
C[C@@H]1CN([C@H](C)CO)C(=O)c2cc(NC(=O)Nc3ccccc3)ccc2O[C@@H](C)CCCCO[C@@H]1CN(C)Cc1ccc(C(F)(F)F)cc1 | active
COc1ccc(S(=O)(=O)Nc2ccc3c(c2)C(=O)N([C@H](C)CO)C[C@H](C)[C@H](CN(C)S(=O)(=O)c2cccs2)O3)cc1 | inactive
CCCNC(=O)N(C)C[C@H]1Oc2cc(C#Cc3ccccn3)ccc2S(=O)(=O)N([C@H](C)CO)C[C@@H]1C | inactive
C[C@H](CO)N1C[C@H](C)[C@H](CN(C)C(=O)Nc2ccc(C(F)(F)F)cc2)Oc2c(NS(=O)(=O)c3ccc(Cl)cc3)cccc2C1=O | active
Cc1ccc(S(=O)(=O)Nc2ccc3c(c2)C(=O)N([C@H](C)CO)C[C@@H](C)[C@H](CN(C)Cc2ccc4c(c2)OCO4)OCCCC[C@@H](C)O3)cc1 | inactive

Compound | cytotoxicity call
Cc1cccc(N2C[C@@H](CN)OC2=O)c1 | inactive
C[C@@H]1CN([C@@H](C)CO)C(=O)c2cc(C#Cc3ccc(F)cc3)cnc2O[C@@H]1CN(C)CC1CCOCC1 | inactive
C[C@H](CO)N1C[C@H](C)[C@@H](CN(C)C(=O)NC2CCCCC2)OCCCC[C@H](C)Oc2ccc(NC(=O)Nc3ccc(F)cc3)cc2C1=O | inactive
COc1cc([C@H]2OC[C@@H]3[C@H]2CO[C@H]3c2cc(OC)c(O[C@@H]3O[C@H](CO)[C@@H](O)[C@H](O)[C@H]3O)c(OC)c2)cc(OC)c1OC | inactive
CCCCCCCCCCCCCCCC[N+](C)(C)C | active
Cc1ccc(S(=O)(=O)N(C)C[C@H]2OCCCC[C@H](C)Oc3ccc(NS(=O)(=O)c4ccc(F)cc4)cc3C(=O)N([C@@H](C)CO)C[C@@H]2C)cc1 | inactive
Cc1ccc(S(=O)(=O)Nc2ccc3c(c2)CC(=O)N([C@@H](C)CO)C[C@@H](C)[C@@H](CN(C)C(=O)NC(C)C)O3)cc1 | inactive
C[C@@H]1CN([C@@H](C)CO)C(=O)Cc2cc(NC(=O)CCC(F)(F)F)ccc2O[C@H]1CN(C)Cc1ccc(Oc2ccccc2)cc1 | active
COCC(=O)N(C)C[C@@H]1Oc2cc(C#Cc3ccccc3)ccc2S(=O)(=O)N([C@H](C)CO)C[C@@H]1C | inactive
COC(=O)C(CC#Cc1ccc2c(c1)[C@]1(C(=O)N2)[C@H](c2ccc(O)cc2)N2[C@H](c3ccccc3)[C@H](c3ccccc3)OC(=O)[C@H]2[C@@H]1C(=O)NC[C@H](O)c1ccccc1)C(=O)OC | inactive
Cc1noc(C)c1NC(=O)N(C)C[C@H]1OCCCC[C@@H](C)Oc2ccc(NC(=O)Nc3cccc4ccccc34)cc2C(=O)N([C@@H](C)CO)C[C@H]1C | inactive
COc1ccc(C#Cc2ccc3c(c2)[C@]2(C(=O)N3)[C@H](c3ccc(O)cc3)N3[C@H](c4ccccc4)[C@H](c4ccccc4)OC(=O)[C@H]3[C@@H]2C(=O)N2CCN(c3ncccn3)CC2)cc1 | inactive
COc1ccc(CN(C)C[C@@H]2OCCCC[C@@H](C)Oc3ccc(NS(=O)(=O)c4ccc(F)cc4)cc3C(=O)N([C@H](C)CO)C[C@H]2C)cc1 | inactive
Cc1noc(C)c1S(=O)(=O)Nc1ccc2c(c1)C(=O)N([C@@H](C)CO)C[C@H](C)[C@@H](CN(C)C(=O)NC1CCCCC1)O2 | inactive
C[C@H](CO)N1C[C@H](C)[C@H](CN(C)Cc2ccc(Cl)c(Cl)c2)OCCCC[C@H](C)Oc2ccc(NC(=O)Nc3ccc(F)cc3)cc2C1=O | active
CS(=O)(=O)Nc1ccc2c(c1)[C@H]1C[C@@H](CC(=O)NCc3ccc(-c4ccccc4)cc3)O[C@@H](CO)[C@H]1O2 | inactive
C[C@H]1CN([C@@H](C)CO)C(=O)Cc2cc(NC(=O)Cn3cnnn3)ccc2O[C@@H]1CN(C)S(=O)(=O)c1ccc(F)cc1 | inactive
C[C@H]1CN([C@@H](C)CO)C(=O)c2cccc(NC(=O)C3CC3)c2O[C@@H]1CN(C)Cc1ccc(Oc2ccccc2)cc1 | inactive
COc1cccc(C#Cc2ccc([C@@H]3[C@H]4CN(S(=O)(=O)c5ccccc5C)CC(=O)N4[C@H]3CO)cc2)c1 | inactive
CCCC(C(=O)OCCN(CC)CC)(c1ccccc1)c1ccccc1.Cl | active
CCCNC(=O)N[C@@H]1CC[C@H](CC(=O)N2CCN(C)CC2)O[C@H]1CO | inactive
C[C@H]1CN([C@@H](C)CO)S(=O)(=O)c2ccc(C#Cc3ccccc3)cc2O[C@H]1CN(C)S(=O)(=O)c1cn(C)cn1 | inactive
C#CC1(O)CCC2C3CCC4=CCCCC4C3C(=C)CC21CC (centres undefined) | inactive

Compound | cytotoxicity call
C[C@@H]1CN([C@@H](C)CO)C(=O)Cc2cc(NC(=O)Nc3ccc(F)cc3)ccc2O[C@H]1CN(C)Cc1ccc(Oc2ccccc2)cc1 | active
CSc1nc2nc(N)nc(N)c2s1 | inactive
C[C@@H]1CN([C@H](C)CO)C(=O)c2cc(NS(=O)(=O)c3cccs3)ccc2O[C@@H](C)CCCCO[C@H]1CN(C)Cc1ccc2c(c1)OCO2 | inactive
COc1ccc(NC(=O)N(C)C[C@H]2Oc3ccc(NC(=O)Nc4ccc(C(F)(F)F)cc4)cc3C(=O)N([C@H](C)CO)C[C@@H]2C)cc1 | inactive
CC(=O)c1cccc(S(=O)(=O)N2[C@@H]3CC[C@@H](C3)[C@H]2c2nc3cccc(OCc4ccc(F)cc4)c3[nH]2)c1 | inactive
Cc1ccc(S(=O)(=O)N(C)C[C@@H]2Oc3c(NC(=O)c4cnccn4)cccc3C(=O)N([C@@H](C)CO)C[C@@H]2C)cc1 | inactive
COc1ccc(CN(C)C[C@H]2OCCCC[C@@H](C)Oc3ccc(NC(=O)Nc4ccc(F)cc4)cc3C(=O)N([C@H](C)CO)C[C@H]2C)cc1 | active
CNCc1cccc2ccccc12 | inactive
C[C@H](CO)N1C[C@H](C)[C@@H](CN(C)C(=O)Nc2ccccc2)Oc2c(NS(=O)(=O)c3cn(C)cn3)cccc2C1=O | inactive
C[C@@H]1CN([C@H](C)CO)C(=O)c2cc(NC(=O)NC3CCCCC3)ccc2O[C@@H](C)CCCCO[C@@H]1CN(C)Cc1ccc(C(F)(F)F)cc1 | inactive
O=C(C[C@@H]1CC[C@H]2[C@@H](COC[C@@H](O)CN2S(=O)(=O)c2ccc(F)cc2)O1)N[C@@H]1CCN(Cc2ccccc2)C1 | inactive
COCC(=O)N1C[C@H](C)[C@@H](OC)CN(C)C(=O)c2ccc(NC(=O)c3ccc(F)cc3)cc2OC[C@H]1C | inactive
Cc1ccc(S(=O)(=O)Nc2ccc3c(c2)C(=O)N([C@@H](C)CO)C[C@@H](C)[C@@H](CN(C)C(=O)NC2CCCCC2)OCCCC[C@@H](C)O3)cc1 | inactive
Cc1ccc(S(=O)(=O)Nc2ccc3c(c2)C(=O)N([C@@H](C)CO)C[C@H](C)[C@@H](CN(C)C(=O)Nc2ccc(C(F)(F)F)cc2)OCCCC[C@@H](C)O3)cc1 | active
O=C(C[C@H]1CC[C@H]2[C@@H](COC[C@@H](O)CN2S(=O)(=O)c2ccccc2)O1)NCCN1CCCCC1 | inactive
Cc1ccc(S(=O)(=O)Nc2ccc3c(c2)C(=O)N([C@@H](C)CO)C[C@H](C)[C@@H](CN(C)C(=O)NC2CCCCC2)OCCCC[C@@H](C)O3)cc1 | inactive
Cc1c(NC(C)C)c(=O)n(-c2ccccc2)n1C.Cl | inactive
C[C@@H]1CN([C@H](C)CO)C(=O)c2cc(C#CCc3ccccc3)cnc2O[C@H]1CN(C)C(=O)C1CCOCC1 | inactive
CCc1ccc(/C=C2\SC(=O)N(CCCCCCNC(=O)c3ccccc3Nc3ccc([N+](=O)[O-])c4nonc34)C2=O)cc1 | active
C[C@@H]1CN([C@H](C)CO)C(=O)c2cccc(NC(=O)c3nc4ccccc4s3)c2O[C@@H]1CN(C)CC1CCCCC1 | inactive
C[C@H](CO)N1C[C@H](C)[C@H](CN(C)S(=O)(=O)c2ccc(F)cc2)OCCCC[C@H](C)Oc2ccc(NC(=O)C3CCCCC3)cc2C1=O | inactive
C[C@@H]1CN([C@@H](C)CO)C(=O)c2cccc(NC(=O)c3cnccn3)c2O[C@H]1CN(C)Cc1ccccc1 | inactive
O=C(C[C@@H]1CC=CCC[C@H](Cc2ccc(F)cc2)C(=O)OC[C@@H](Cc2c[nH]c3ccccc23)NC1=O)N[C@@H](CO)Cc1ccccc1 | inactive
